We go through 24 molecules from PubChem BioAssay (NCI).

Holding throughout (assay): NCI-60 one-dose screen, 48 h (100 = growth as untreated, 0 = no growth, -100 = all killed)
What all share (details): 10 µM unless noted

Experiment [1] relates to NCI-H23 lung.
In experiment [2] the test system is NCI-H226 lung.
Experiment [3] relates to NCI-H322M lung.
In experiment [4] the test system is HOP-62 NSCLC.
Experiment [5] relates to NCI-H460 lung.
Experiment [6] deals with HOP-92 NSCLC.
In experiment [7] the test system is NCI-H522 lung.
The subject of experiment [8] is A549/ATCC NSCLC.
In experiment [9] the test system is 786-0 renal.
The subject of experiment [10] is COLO 205 colon.

Compounds without any hit were thinned out: in the full panel of roughly 83,000, 20% have a hit.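 Interpretation: 100, growth as untreated; towards 0, rising growth inhibition; 0, no net growth; 0 to -100, cell death. Compounds scoring below 10 were considered active.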 A number with no mark means an inactive call. The source made the active and inactive calls.

Take `C=CC[N+](C)(C)CCn1c2ccccc2c2nc3cc(C)c(C)cc3nc21`: the growth in [1] is 70.5%; in [2] it was 92.5%; in experiment [3], 102%; in [4], 96.3%; in [5] it was 104%; in [6] it was 111%. The growth in experiment [7] was 51.5%; in experiment [8], 106%; in experiment [9] it was 89%; in [10], 88.6%.
As to `Cn1cc(-c2nc(N)nnc2-c2c[nH]c3ccc(Br)cc23)c2cccnc21`, the growth was 65.5% in [1]; 87.1% in experiment [2]; 63.3% in [3]; 53.2% in experiment [4]; 32.8% in experiment [5]; 94.1% in [6]. The growth in [7] is 31.8%; in experiment [8] it was 56.7%; in experiment [9], 37.1%; in [10], 44.5%.
For the molecule `COc1ccc(C(=O)/C=C/c2cccc3ccccc23)cc1S(N)(=O)=O`, the growth in experiment [1] was -20.5% (active); in [2], 32.7%; in [3] it was 14.8%; in experiment [4], 18.2%; in experiment [5], 2.2% (active); in [6], 73%. The growth in experiment [7] was -67% (active); in experiment [8] it was 7.01% (active); in experiment [9], -29.8% (active); in [10] it was -78.6% (active).
For `Cc1ccccc1[C@H]1C(C(=O)c2ccc(Cl)cc2)C2(N[C@@H]1c1ccccc1)C(=O)Nc1ccc(Br)cc12` (stereo not given in full), the growth in experiment [1] is -3.76% (active); in experiment [2], 25.5%; in experiment [3], 39.4%; in [4], 31.6%; in experiment [5], 3.51% (active); in [6] it was -21.3% (active). Further, the growth in experiment [7] was -17.6% (active); in experiment [8], 2.73% (active); in experiment [9] it was -40.5% (active); in [10], -34.5% (active).
Turning to `COc1ccc(-c2nc(SCC(C)C)nc(NCCc3c[nH]c4ccccc34)c2C#N)cc1`, the growth in [1] was 73.9%; in experiment [2], 45.1%; in experiment [3], 87.7%; in experiment [4], 55.2%; in experiment [5] it was 36.6%; in experiment [6], 50.3%. The growth was 62.5% in experiment [7], 76.6% in experiment [8], 56.6% in experiment [9] and 76.1% in [10].
For `CC(=O)Nc1ccc(-c2nc3cc(-c4ccc(O)cc4)ccc3n2C)cc1`, the growth in experiment [1] was 59.2%; in [2], 90.1%; in [3], 65.4%; in [4] it was 83.8%; in experiment [5], 33.8%; in [6], 36.4%. The growth in experiment [7] is 1.22% (active); in [8] it was 69.7%; in experiment [9] it was 50.3%; in experiment [10] it was 71.3%.
For `CC(=O)Nc1ccc(C(=O)NC(=S)Nc2ccc(S(N)(=O)=O)cc2)cc1`, the growth in [1] is 94.4%; in [2] it was 81.9%; in experiment [3], 92.4%; in experiment [4], 90.8%; in experiment [5] it was 102%; in experiment [6] it was 95.4%. In addition, the growth was 73.7% in experiment [7], 99.2% in experiment [8], 95.5% in [9] and 105% in [10].
With `CSc1ccc(NC(=O)c2ccc3nnn(/C(C#N)=C/c4ccccn4)c3c2)cc1`, the growth in [1] is -95.9% (active); in experiment [2], -94.9% (active); in experiment [3], 3.57% (active); in experiment [4], -58.1% (active); in experiment [5] it was -47.2% (active); in experiment [6], -77.6% (active). The growth in experiment [7] was -95.4% (active); in experiment [8], -52.5% (active); in experiment [9], -98.1% (active); in [10], -88.4% (active).
For `COc1ccc2[nH]c(O)c(N=NC(=O)COc3ccc(NC(=O)Nc4ccccc4)cc3)c2c1`, the growth in experiment [1] is 20.2%; in experiment [2], 26.7%; in [3], 37.2%; in experiment [4] it was -6% (active); in experiment [5], 48.7%; in [6], -9.25% (active). Further, the growth in experiment [7] was 21.1%; in [8], 47.5%; in experiment [9] it was 8.04% (active); in experiment [10], 53.6%.
Consider `COc1ccc(NC(=O)c2sc3nc(C(C)C)ccc3c2N)cc1`, for which the growth in experiment [1] was 75.3%; in experiment [2], 71.7%; in [3], 69.5%; in [4] it was 93.2%; in experiment [5], 88%; in experiment [6], 61.4%. Moreover, the growth in [7] is 75.7%; in experiment [8], 59.2%; in [9], 97.5%; in experiment [10] it was 113%.
Regarding `O=C(COc1ccc(NC(=O)Nc2ccc(Cl)c(Cl)c2)cc1)N=Nc1c(O)[nH]c2ccc([N+](=O)[O-])cc12`, the growth is 62.1% in experiment [1]; 90.1% in experiment [2]; 85.3% in experiment [3]; 76.4% in [4]; 3.51% (active) in experiment [5]; 94% in experiment [6]. Further, the growth in experiment [7] was 61.1%; in [8], 62.4%; in experiment [9], 53.7%; in experiment [10], 14.3%.
Consider `CN1CCc2c(sc3ncnc(N/N=C/c4ccc(Cl)cc4Cl)c23)C1`, for which the growth is 12.2% in [1]; -59.8% (active) in experiment [2]; 29.2% in experiment [3]; 27.1% in experiment [4]; 10.1% in experiment [5]; -47.2% (active) in experiment [6]. Further, the growth in experiment [7] was -34.3% (active); in experiment [8] it was 31.4%; in experiment [9], -93.9% (active); in [10], -48% (active).
As for `CC1(c2cc3cc(Cl)ccc3oc2=O)NC(=O)c2c(/C=C/C(=O)OC3CC4CCC3(C)C4(C)C)cccc2N1` (stereo not given), the growth in experiment [1] is 63.4%; in experiment [2], 67%; in experiment [3], 70.5%; in [4] it was 71.5%; in experiment [5], 67.2%; in experiment [6], 40.8%. Besides, the growth was 36.8% in experiment [7], 41.7% in experiment [8], 69.9% in experiment [9] and 48.8% in [10].
Turning to `O=c1c2ccccc2nc(-c2ccccc2)n1/N=C/c1ccc2ccccc2c1`, the growth in [1] is 68.2%; in experiment [2] it was 53.3%; in experiment [3], 80.1%; in experiment [4] it was 55.7%; in experiment [5], 8.58% (active); in experiment [6] it was 79.7%. Moreover, the growth was 63.1% in [7], 41.8% in experiment [8], 53% in experiment [9] and 58.2% in experiment [10].
`Cn1cc(NC(=O)c2cc(NC(=O)c3ccc(/C=C/c4ccccc4)cc3)cn2C)cc1C(=O)NCCCN1CCOCC1`: the growth was 66.7% in experiment [1]; 77.4% in [2]; 69.9% in [3]; 90.9% in experiment [4]; -51.6% (active) in experiment [5]; -18% (active) in experiment [6]. For the same molecule, the growth in experiment [7] was 17.6%; in experiment [8] it was 26.9%; in [9], 27.9%; in experiment [10], -78.6% (active).
`COc1ccc(NC(=O)Cn2c(O)c(N=Nc3ccc(S(N)(=O)=O)cc3)c3ccccc32)cc1`: the growth is 10.5% in experiment [1]; 39.8% in experiment [2]; 34.4% in experiment [3]; 8.57% (active) in [4]; 21.3% in experiment [5]; 79.6% in experiment [6]. Also, the growth was 66.6% in experiment [7], 24.6% in [8], -25.3% (active) in experiment [9] and 58.5% in experiment [10].
For `O=C(/C=C/c1ccc(-c2ccccc2)cc1)c1nc2ccccc2n1Cc1ccc(F)cc1`, the growth in experiment [1] is 47.5%; in experiment [2], -13.9% (active); in experiment [3] it was 64.5%; in experiment [4] it was 36.1%; in experiment [5], 36.5%; in experiment [6], 35.4%. In addition, the growth was 64.1% in experiment [7], 61.9% in [8], 30.7% in experiment [9] and 48.9% in [10].
For the molecule `OCNc1ccc(-n2cnc3cc(-c4ccc(O)cc4)ccc32)cc1C(F)(F)F`, the growth in experiment [1] is 27%; in [2], 51%; in experiment [3] it was 46.3%; in experiment [4], 34.9%; in [5], 9.72% (active); in experiment [6], 65.1%. For the same molecule, the growth in experiment [7] was -15.7% (active); in experiment [8], 22.4%; in [9], 22.7%; in experiment [10] it was 43.5%.
Turning to `COc1cc(C2CC(c3cc(OC)c(OC)c(OC)c3)=Nc3c(N)nc(N)nc3N2)ccc1Oc1nc(NCCO)nc(N2CCOCC2)n1` (stereo not given), the growth in experiment [1] was 95.8%; in [2] it was 84.2%; in experiment [3], 86.2%; in experiment [4], 90.4%; in experiment [5], 106%; in experiment [6], 103%. Also, the growth in experiment [7] was 87.2%; in [8], 99.2%; in [9], 97.6%; in [10] it was 110%.
`C=C1CCC2C3(C)COC(c4ccccc4F)OC3CCC2(C)C1CC(O)C1=CCOC1=O` (stereo not given): the growth in [1] was 80%; in experiment [2], 83.6%; in [3], 99.5%; in experiment [4], 88.2%; in experiment [5], 82.3%; in [6] it was 55.5%. The growth in [7] is -50.3% (active); in [8] it was 67.7%; in [9], 14.7%; in experiment [10], 22.5%.
`Clc1ccc(-c2ccc(OCCCN3CCN(c4ccncc4)CC3)cc2)cc1`: the growth in experiment [1] was 50.7%; in [2], 62.5%; in [3], 91%; in experiment [4] it was 54.3%; in [5], -6.61% (active); in [6] it was 15.9%. Moreover, the growth in [7] was 67.8%; in experiment [8], 59.1%; in experiment [9], 56.4%; in [10] it was -77.8% (active).
With `COc1ccc(NC(=O)Cn2c(/C=C/c3cccc([N+](=O)[O-])c3)nc3ccccc3c2=O)cc1`, the growth was 81.7% in [1]; 12.8% in experiment [2]; 90.7% in [3]; 40.9% in experiment [4]; 63% in [5]; -0.339% (active) in [6]. For the same molecule, the growth was 94.4% in [7], 84.7% in [8], -15.8% (active) in experiment [9] and 98.8% in experiment [10].
Consider `Cc1ccc([C@H]2C(C(=O)c3ccc(Cl)cc3)C3(N[C@@H]2c2ccccc2)C(=O)Nc2ccccc23)cc1` (stereo not given in full), for which the growth in experiment [1] is 44.1%; in experiment [2], 45.5%; in experiment [3], 55.4%; in experiment [4] it was 44%; in [5], 45.8%; in [6] it was -3.21% (active). The growth in experiment [7] was 12.9%; in [8], 25.9%; in experiment [9] it was 33.4%; in [10], 19.2%.
With `Cn1cc(-c2nc(N)nnc2-c2c[nH]c3ccc(F)cc23)c2cccnc21`, the growth in experiment [1] was 35.2%; in experiment [2], 38%; in experiment [3], 56.2%; in experiment [4], 20%; in experiment [5], 11.6%; in [6], 46.5%. Also, the growth in experiment [7] is 36.6%; in experiment [8] it was 43.8%; in [9], 52.5%; in experiment [10], 53.5%.
